Compound activity from PubChem BioAssay.
An excerpt weighted towards active compounds, which were near 2.1% of everything screened.
Myeloid diff 2 = induction of myeloid progenitor differentiation, primary screen, cell-based, flow cytometry, MLPCN library; ER-HoxA9 myeloid progenitors, lysozyme-GFP differentiation; calls only at 10 µM; actives 1% (n = 360,000); AID 624256, 2012;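 active = normalized GFP-positive differentiation at or above the plate's own cutoff, the solvent-only control mean plus 3 SD; inconclusive = no clear call, values can overlap the other calls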;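 also: cells exposed to compound for four days before flow analysis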
HNF4A DNA FP = change in binding of human HNF4A to DNA, primary screen, biochemical, fluorescence polarization, FITC-DNA | Hepatocyte nuclear factor 4-alpha (Homo sapiens), P41235 | activity change, % at 10 µM | 1 h | actives 0.3% (n = 360,000); in the data active = activity change above about 30%, passing the limit was not always enough
TPT1 inhibitor = Candida albicans TPT1 enzyme inhibitors, primary screen, biochemical, fluorescence polarization; tRNA 2'-phosphotransferase TPT1 (Candida albicans SC5314); recombinant caTPT1, FP RNA substrate dephosphorylation; inhibition, % at 5 µM; actives 0.81% (n = 300,000); AID 1962, 2009;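 active = inhibition above the mean of all tested compounds plus 3 SD, set per screening campaign, cut at about 24% in these data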;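 also: plate controls were DMSO alone for no effect and ferristatin control at 100 nM for full effect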
Rpn11 block = Rpn11 (PSMD14) deubiquitinase inhibitors, primary screen, biochemical, fluorescence polarization, uHTS; inhibition, % at 20 µM; actives 0.59% (n = 360,000); AID 588493, 2011; human 26S proteasome, Ub4-pepOG fluorescence polarization; 20S core pre-blocked with epoxomicin; 26S proteasome non-ATPase regulatory subunit 14 (Homo sapiens), O00487;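 active = inhibition at 20 µM, scaled to each plate's controls, above about 33%, limit read from the data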
Target sequence (O00487 whole entry, looked up): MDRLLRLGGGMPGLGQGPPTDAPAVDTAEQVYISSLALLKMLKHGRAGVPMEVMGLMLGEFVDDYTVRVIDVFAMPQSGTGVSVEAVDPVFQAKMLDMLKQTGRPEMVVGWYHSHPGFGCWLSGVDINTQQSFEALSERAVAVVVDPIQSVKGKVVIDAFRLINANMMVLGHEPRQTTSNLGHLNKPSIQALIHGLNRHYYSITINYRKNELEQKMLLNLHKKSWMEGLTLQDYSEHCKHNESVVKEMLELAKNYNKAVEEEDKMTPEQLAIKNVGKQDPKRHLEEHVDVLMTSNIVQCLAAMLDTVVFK
TPT1 inh confirm = Candida albicans TPT1 inhibitors, confirmation, biochemical, fluorescence polarization, triplicate; shares compounds with TPT1 inhibitor; recombinant caTPT1, RNase T1 coupled; inhibition, % at 5 µM; actives 74% (n = 2,400); AID 2149, 2009;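 active = inhibition above the primary screen limit, the mean inhibition of all tested compounds plus 3 SD, cut at about 25% in these data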
RNase T1 inh = RNase T1 inhibitors, counter-screen for TPT1 inhibitor project, biochemical, fluorescence polarization | shares compounds with TPT1 inhibitor | actives 83% (n = 2,400) | RNase T1 cleavage, 1536-well | AID 2153, 2009 | inhibition, % at 5 µM;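 active = inhibition above the solvent-only control well mean plus 3 SD, limit set per screening run, cut at about 23% in these data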;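 also: plate controls were DMSO wells with enzyme for no effect and wells without RNase T1 for full effect; inhibitors block cleavage so intact labeled substrate keeps polarization high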
* hit, by the source's call; i = inactive; u = inconclusive; x = no result shown; + = active, no number.

SMILES	Myeloid diff 2	HNF4A DNA FP	TPT1 inhibitor	Rpn11 block	TPT1 inh confirm	RNase T1 inh
CC(C)c1nnc(NC(=O)Cc2cccs2)s1	i	2	-1	-3	x	x
Cc1cc2nc(-c3ccc(SCc4ccccn4)nc3)[nH]c2cc1C	i	-2	2	31	x	x
COc1ccc(NC(=O)Nc2ccc(C(=O)N3CCOCC3)cc2)c(OC)c1	i	1	0	-4	x	x
CCOc1ccc(Cn2c(O)cc(=O)[nH]c2=O)cc1	i	1	39*	14	19	24*
Cc1nc(NC(=O)c2ccccc2)sc1-c1csc(NCc2ccccc2)n1	i	3	4	20	x	x
N#CC(C#N)=C/C(C#N)=C(/N)N1CCN(c2ccc(Cl)cc2)CC1	i	1	56*	14	15	21
Cc1ccc(Cn2cc(/C=N/Nc3ccc([N+](=O)[O-])cn3)c3ccccc32)cc1	+	54*	51*	35	34*	44*
CCCCCCN1C=CC(=C/C=C(\C#N)C(=O)OCC)C=C1	i	196	176*	x	193*	173*
CCN1CCc2c(sc(NC(=S)NC(=O)c3ccc(Cl)cc3)c2C(N)=O)C1	+	76	27*	x	30*	36*
COc1ccc(CN2C(=O)Cc3c2nc(N)c2c(N)nc(N4CCCCC4)c(C#N)c32)cc1	x	x	31*	x	58*	68*
COc1cc(/C=C2\SC(c3ccc(C)cc3)=NC2=O)cc(OC)c1OC	i	51*	30*	x	40*	50*
COc1ccc(-c2nc(CSCC(=O)NC3CCCC3)c(C)o2)cc1OC	u	-4	0	-2	x	x
O=c1[nH]c2ccc(Cl)cc2c(-c2ccccc2)c1SC(=S)N1CCCCC1	i	-3	-3	31	x	x
CCN(CC)c1ccc(/C=C2/C(=O)c3ccc(C(=O)O)cc3C2=O)cc1	i	82*	136*	x	121*	114*
CCN(CC)c1ccc2c(c1)oc(=O)c1c(Cl)cc(=O)oc12	u	-23	25*	-14	37*	50*
Cn1nnnc1SCc1ccc(CSc2nnnn2C)cc1	i	1	55*	-4	3	5
COC(=O)CSc1nnc(C)n1-c1ccc(C)cc1	+	-18	-5	-1	x	x
CC1(C)OC(=O)C(=Cc2ccc(-c3ccc(S(N)(=O)=O)cc3)o2)C(=O)O1	i	10	28*	15	8	13
CC1(C)CCN2CCC(C)(C)c3c(O)ccc1c32	+	-19	48*	-31	36*	50*
Cc1coc(C)c1C(=O)Nc1ccc2ccccc2c1	i	0	x	-1	x	x
COc1ccc(-n2c(C)cc(C(=O)Cn3nnc4ccccc4c3=O)c2C)cc1	i	1	0	3	x	x
Nc1ccc(/C=C/C(=O)c2cccs2)cc1	i	19	78*	x	96*	99*
CCN(CC)c1ccc2cc(C#N)c(=O)oc2c1	i	22	46*	7	44*	58*
Cc1nn(-c2ccccc2)c(Cl)c1/C=C1\C(=O)N(C)C(=S)N1C	i	1	3	1	x	x
CCn1c(O)c(/C=N/N=C2CCCCC2)c2cc(C3=NNC(=O)CC3)ccc21	i	12	37*	30	23	36*
COc1cc(OC)cc(-c2c(C#Cc3ccsc3)c3cc(-c4ccc(OC)nc4)ccc3n2C)c1	i	3	x	15	x	x
COc1cc(/C=C(\C#N)c2nc3c(s2)CCCC3)ccc1O	x	x	146*	x	168*	152*
CN(C)c1ccc(/C=C2\C(=N)N3C(=NC2=O)Sc2cc(S(C)(=O)=O)ccc23)cc1	x	x	122*	x	88*	86*
